Our source for the binding signal values is publication PMC10668032, “Altered binding affinity of SIX1-Q177R correlates with enhanced WNT5A and WNT pathway effector expression in Wilms tumor”.

Whole data set: some 33,000 sequences, median “e-score” near -0.053, cut for the highest 2% near 0.38. This is one part of a sample in which the highest values are shown more often than they occur.

For the test, the target named is T1, SIX1 homeodomain (reference allele) (human, UniProt Q15475 108-198).
T1 sequence: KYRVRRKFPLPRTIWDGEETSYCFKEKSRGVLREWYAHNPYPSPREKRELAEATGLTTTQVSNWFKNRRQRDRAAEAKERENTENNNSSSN
In words: universal protein binding microarray; Universal all-10-mer PBM (8x60K, AMADID 030236), 300 nM GST-tagged protein, Alexa Fluor 488 anti-GST; buffer, salt, pH and temperature not stated (as in Berger); high values mean tight binding. The conditions noted are these: protein: ivt; tags: N-terminal GST; dsDNA, one strand shown. In short, it runs like this: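 Binding was expressed as 8-mer E-scores calculated with the Universal PBM Analysis Suite. The GST-tagged homeodomains, made by in vitro transcription/translation, were applied in duplicate at 300 nM final concentration to universal 'all 10-mer' protein binding microarrays (8×60K format).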
Regarding ATGATCTG, the binding signal was found to be 0.355 ± 0.0221 E-score.
To GATCGGGA belongs 0.314 ± 0.0357 E-score; to ACACCACA, 0.328 ± 0.0113 E-score; to CTGTGATA, 0.39 ± 0.0381 E-score.
To GTGTCCCA belongs 0.204 ± 0.0515 E-score; to GATACTTA, 0.401 ± 0.0667 E-score.
GATATTGC: the binding signal worked out at 0.323 ± 0.0993 E-score.
To TACATATA belongs 0.254 ± 0.00881 E-score; to ATCGGCGA, 0.263 ± 0.0285 E-score; to AGTGTGAT, 0.247 ± 0.0427 E-score.
To GAGAGATA belongs 0.323 ± 0.0528 E-score.
For the sequence CGCATCGA, the binding signal was 0.208 ± 0.103 E-score.
To CTAGATAG belongs 0.197 ± 0.0328 E-score; to ATCCGAAC, 0.278 ± 0.0321 E-score.
For GATTATGA, the binding signal came to 0.205 ± 0.0352 E-score.
To AGGTTTAT belongs 0.199 ± 0.0561 E-score; to ATACTAGA, 0.218 ± 0.0317 E-score; to ATCTCCTA, 0.159 ± 0.082 E-score.
To GATATTAA belongs 0.31 ± 0.0894 E-score.
As to GAGATCAA, the binding signal came to 0.31 ± 0.0391 E-score.
Take ATTGATAG: the binding signal was 0.288 ± 0.0226 E-score.
With AGTGATCG the figure was 0.25 ± 0.00845 E-score; with CGGATCGA, 0.34 ± 0.0821 E-score; with ATCCCGAA, 0.252 ± 0.0478 E-score.
With CAAGATAC the figure was 0.349 ± 0.0341 E-score.
Turning to GGGCTAGA, the binding signal stood at 0.209 ± 0.0223 E-score.
To TCTCACCA belongs 0.259 ± 0.00728 E-score.
To GCGGATTA belongs 0.318 ± 0.0316 E-score.
To ATACTGGG belongs 0.225 ± 0.0379 E-score; to CTGGTGTA, 0.313 ± 0.0189 E-score.
Take AACGGGAT: the binding signal came to 0.243 ± 0.0163 E-score.
Regarding ATGTGAGA, the binding signal was 0.165 ± 0.0625 E-score.
As for ATTAACAC, the binding signal was 0.258 ± 0.0441 E-score.
Regarding AGAGATCT, the binding signal turned out to be 0.198 ± 0.0724 E-score.
For ATCGGTCG, the binding signal is 0.225 ± 0.0271 E-score.
With CAGATCAA the figure was 0.298 ± 0.00526 E-score; with CCATGAGA, 0.242 ± 0.0275 E-score.
TCACATGA: the binding signal came to 0.166 ± 0.0132 E-score.
To GAGGACAC belongs 0.222 ± 0.0132 E-score.
With CGATAGCG the figure was 0.228 ± 0.0412 E-score; with TATCTGAA, 0.153 ± 0.0196 E-score.
With GTGGATAA, the binding signal was 0.2486 ± 0.00124 E-score.
In the case of AGATGATA, the binding signal came to 0.432 ± 0.0425 E-score.
To GATAAGGA belongs 0.183 ± 0.0109 E-score; to GGATGGGA, 0.195 ± 0.0444 E-score; to ATCCCCAT, 0.295 ± 0.0355 E-score.
GGGTGATA: the binding signal turned out to be 0.4596 ± 0.00219 E-score.
Take ATCATGTG: the binding signal is 0.328 ± 0.0175 E-score.
To GGAGTATA belongs 0.319 ± 0.0316 E-score.
With GATTATCA the figure was 0.2193 ± 0.00188 E-score.
With GATAACTA the figure was 0.154 ± 0.00881 E-score.
Turning to CGTATCAA, the binding signal was determined as 0.466 ± 0.026 E-score.
With CCGATATA the figure was 0.333 ± 0.0187 E-score; with CATGATAG, 0.274 ± 0.0672 E-score; with GATCTATA, 0.298 ± 0.0183 E-score.
With GGAGATAC the figure was 0.41 ± 0.00953 E-score; with ATATAGAG, 0.202 ± 0.0348 E-score.
On to ATGGGGTC, for which the binding signal was determined as 0.168 ± 0.00238 E-score.
With ATATCATG the figure was 0.458 ± 0.0133 E-score; with CCGATACG, 0.425 ± 0.0199 E-score; with TCCGCCGA, 0.252 ± 0.00841 E-score.
To AATCCGCC belongs 0.212 ± 0.00218 E-score.
With GTACACGA the figure was 0.165 ± 0.0933 E-score; with ACTTACCG, 0.152 ± 0.00235 E-score.
Consider AATACTGT, for which the binding signal is 0.183 ± 0.00786 E-score.
With AGCGTATC the figure was 0.411 ± 0.0267 E-score; with GAATAATC, 0.209 ± 0.0094 E-score.
With ATATTCTC the figure was 0.269 ± 0.0439 E-score; with GAATACCA, 0.278 ± 0.0281 E-score; with ATTTAATA, 0.164 ± 0.0598 E-score.
With AGATCCTA the figure was 0.2149 ± 0.00162 E-score.
For ATTCCGTG, the binding signal was determined as 0.156 ± 0.0528 E-score.
Consider GGTATGTA, for which the binding signal stood at 0.2127 ± 0.00178 E-score.
Take GTAGGCCA: the binding signal turned out to be 0.17 ± 0.0671 E-score.
With CGTAGATA the figure was 0.23 ± 0.0417 E-score; with CGGTTTCA, 0.152 ± 0.0123 E-score; with CGGATAAA, 0.275 ± 0.0785 E-score.
Turning to ATCGCCTA, the binding signal worked out at 0.232 ± 0.0537 E-score.
CCCTGAGC: the binding signal is 0.178 ± 0.0455 E-score.
To GATATATA belongs 0.377 ± 0.0449 E-score; to CCATAGGG, 0.162 ± 0.116 E-score; to GATCAAGC, 0.312 ± 0.00728 E-score.
With CCTACACC, the binding signal came to 0.163 ± 0.0313 E-score.
To GCAGATCC belongs 0.272 ± 0.0482 E-score; to ATCCGCGA, 0.259 ± 0.011 E-score.
Turning to ATCTCGGC, the binding signal stood at 0.164 ± 0.0197 E-score.
To CAAACCCG belongs 0.174 ± 0.0382 E-score; to AACTATAC, 0.24 ± 0.0587 E-score; to ACCATATA, 0.274 ± 0.008 E-score.
With CTATCGCC the figure was 0.179 ± 0.0265 E-score; with GGGTATAC, 0.416 ± 0.0059 E-score.
AAGATCAA: the binding signal came to 0.201 ± 0.0668 E-score.
For GGGTGTGA, the binding signal was 0.158 ± 0.0496 E-score.
To TATCCGAA belongs 0.334 ± 0.0355 E-score; to GGGATATA, 0.433 ± 0.0145 E-score.
On to CGTATAGA, for which the binding signal came to 0.28 ± 0.00298 E-score.
As for GATGGATA, the binding signal was 0.3768 ± 0.0011 E-score.
With GATGCGGA, the binding signal was 0.199 ± 0.0357 E-score.
With CATATCCC the figure was 0.352 ± 0.0303 E-score; with GATCAGCC, 0.293 ± 0.0341 E-score.
With GACGTATA, the binding signal came out at 0.213 ± 0.108 E-score.
Consider AATACCGG, for which the binding signal stood at 0.273 ± 0.0276 E-score.
For the sequence ACACCTAT, the binding signal was determined as 0.26 ± 0.021 E-score.
Consider AATATACA, for which the binding signal was determined as 0.222 ± 0.0386 E-score.
With TATCATAA the figure was 0.381 ± 0.0345 E-score; with AGGGATCG, 0.386 ± 0.0182 E-score; with ATTGACAC, 0.3147 ± 0.00157 E-score.
With GATCTGCC the figure was 0.334 ± 0.00569 E-score; with GGATCGCA, 0.366 ± 0.0387 E-score.
As to ACAATATG, the binding signal was determined as 0.239 ± 0.0268 E-score.
With AAGTGATC the figure was 0.391 ± 0.00486 E-score.
With AGGGATAG the figure was 0.27 ± 0.0085 E-score; with ATCAGTTA, 0.182 ± 0.0174 E-score; with ATCCTGAC, 0.228 ± 0.00948 E-score.
On to ACATATCA, for which the binding signal was 0.446 ± 0.0429 E-score.
On to ACCTGCTA, for which the binding signal is 0.2283 ± 0.000693 E-score.
To AATACATC belongs 0.204 ± 0.0447 E-score; to ATCGATCG, 0.256 ± 0.037 E-score.
With CGATCCTC the figure was 0.333 ± 0.00326 E-score.
To GGATATAA belongs 0.352 ± 0.0244 E-score.
GGACACGA: the binding signal was 0.176 ± 0.0225 E-score.
To CATGATCC belongs 0.394 ± 0.00778 E-score; to GATACGGA, 0.455 ± 0.00852 E-score; to CCGTAATA, 0.205 ± 0.0335 E-score.
To AGGATCAA belongs 0.352 ± 0.036 E-score.
To CTATCACC belongs 0.35 ± 0.0258 E-score; to GATCACAC, 0.351 ± 0.0284 E-score.
Consider CATCCTGA, for which the binding signal is 0.169 ± 0.0388 E-score.
As to ATCTCTTG, the binding signal was determined as 0.224 ± 0.039 E-score.
To AAGGGTAT belongs 0.41 ± 0.0209 E-score; to ATATACCA, 0.326 ± 0.0157 E-score; to AATTGATC, 0.291 ± 0.0151 E-score.
Consider AGTTGATC, for which the binding signal was 0.23 ± 0.0154 E-score.
Consider CGGGTATC, for which the binding signal was determined as 0.487 ± 0.00716 E-score.
To AAGGTATC belongs 0.472 ± 0.0103 E-score; to TATCGGCA, 0.244 ± 0.0173 E-score.
To GATATCAC belongs 0.476 ± 0.018 E-score.
To ATTATACC belongs 0.389 ± 0.0376 E-score.
As to AATACCCT, the binding signal was 0.384 ± 0.0168 E-score.
On to ATATCACG, for which the binding signal turned out to be 0.456 ± 0.0263 E-score.
To CATATAGA belongs 0.183 ± 0.00672 E-score.
As for ATACATTA, the binding signal worked out at 0.223 ± 0.0139 E-score.
Regarding ACACCTTG, the binding signal amounted to 0.186 ± 0.0328 E-score.
To ACGATCCG belongs 0.425 ± 0.0168 E-score; to GTATCACA, 0.476 ± 0.00651 E-score.
For TATCACGA, the binding signal worked out at 0.373 ± 0.0201 E-score.
Take ATGACACC: the binding signal was 0.4711 ± 0.00199 E-score.
To AACACCCG belongs 0.304 ± 0.00694 E-score; to GTATATGA, 0.225 ± 0.0139 E-score.
With ATAGAGGA the figure was 0.153 ± 0.03 E-score; with CCTGATAC, 0.4721 ± 0.0017 E-score; with CTCATATC, 0.31 ± 0.0778 E-score.
With TAGGTATA the figure was 0.382 ± 0.0292 E-score; with CTATCAAC, 0.29 ± 0.0532 E-score; with ATCACCAG, 0.166 ± 0.0324 E-score.
Turning to AGGGATGA, the binding signal is 0.176 ± 0.025 E-score.
On to CGAGTACC, for which the binding signal was 0.185 ± 0.0226 E-score.
As for ATCCTTGG, the binding signal amounted to 0.189 ± 0.0361 E-score.
Regarding ATCCCCCG, the binding signal turned out to be 0.403 ± 0.00588 E-score.
Consider CTCTGATA, for which the binding signal worked out at 0.312 ± 0.08 E-score.
To GGACACCC belongs 0.372 ± 0.033 E-score; to ATATCGAC, 0.379 ± 0.00832 E-score; to ATCCTAAA, 0.184 ± 0.0231 E-score.
ATTATCAG: the binding signal stood at 0.168 ± 0.0386 E-score.
With ATATTACC the figure was 0.259 ± 0.0572 E-score; with ACACGGAT, 0.4012 ± 0.00112 E-score.
For TCTACCCA, the binding signal was 0.221 ± 0.0189 E-score.
With AAGATCGG the figure was 0.174 ± 0.064 E-score.
With CCGTGATC the figure was 0.364 ± 0.0193 E-score; with CCAGATGA, 0.203 ± 0.0127 E-score.
In the case of GCGATCGC, the binding signal is 0.378 ± 0.0183 E-score.
Take ATATAGCG: the binding signal was found to be 0.164 ± 0.0414 E-score.
